Data from PubChem BioAssay (NCI).
About 79,000 compounds went through this panel and 15% of them were active in at least one assay; those are over-represented in the sample as a whole. Unmarked numbers belong to inactive results. Activity calls are given as the source filed them. No stated cut-off is given here; in the data, active means growth inhibition above about 70%; inactive means the rest.

Assays:
[1] = NCI Yeast Anticancer Drug Screen. Data for the rad50 strain (AID 155);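 further: 0% = growth of vehicle-only cultures of the same strain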; details: S. cerevisiae rad50 strain growth inhibition, active compounds read high
Summary of the method: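 Yeast carrying a defined DNA repair defect were exposed to test compounds, and growth was compared with vehicle-treated controls to give percent inhibition.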

[2] = NCI Yeast Anticancer Drug Screen. Data for the mec2-1 strain (AID 157); details: S. cerevisiae mec2-1 strain, active compounds read high
Summary of the method: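 Each compound was tested on mec2-1 yeast, a strain altered in DNA damage repair or cell cycle control. Growth inhibition is reported relative to vehicle.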

[3] = NCI Yeast Anticancer Drug Screen. Data for the sgs1 mgt1 strain (AID 161);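 further: 0% = growth of cultures given vehicle only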; details: S. cerevisiae sgs1 mgt1 strain, active compounds read high
Summary of the method: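 Inhibition of yeast growth, normalised to vehicle-treated controls, is reported for a strain bearing genetic alterations in DNA damage repair.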

[4] = NCI Yeast Anticancer Drug Screen. Data for the cln2 rad14 strain (AID 165);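 further: 0% = growth equal to vehicle treated cultures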; details: S. cerevisiae cln2 rad14 strain, active compounds read high
Summary of the method: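 Test compounds were added to cln2 rad14 yeast cultures; inhibition of growth was then determined by comparison with vehicle treatment.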

[5] = NCI Yeast Anticancer Drug Screen. Data for the bub3 strain (AID 167); details: S. cerevisiae bub3 mutant strain, active compounds read high
Summary of the method: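 Compounds were applied to a genetically altered yeast strain carrying a cell-cycle control defect. Growth inhibition was scored against vehicle-treated controls.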

[6] = NCI Yeast Anticancer Drug Screen. Data for the mlh1 rad18 strain (AID 175); details: S. cerevisiae mlh1 rad18 strain growth inhibition, active compounds read high
Summary of the method: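 Inhibition values reflect reduced growth of mutant yeast versus vehicle-treated controls following compound exposure; the mutations affect DNA damage repair.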

[7] = at 5.0 µM (retest, dose inferred, filed as 0.5)
[8] = at 50.0 µM (retest, dose inferred, filed as 5.0)

Row | Structure (SMILES) | growth inhibition [1, 7] | growth inhibition [1, 8] | growth inhibition ([1]; at 50.0 µM) | growth inhibition [2, 7] | growth inhibition [2, 8] | growth inhibition ([2]; at 50.0 µM) | growth inhibition [3, 7] | growth inhibition [3, 8] | growth inhibition ([3]; at 50.0 µM) | growth inhibition [4, 7] | growth inhibition [4, 8] | growth inhibition ([4]; at 50.0 µM) | growth inhibition [5, 7] | growth inhibition [5, 8] | growth inhibition ([5]; at 50.0 µM) | growth inhibition [6, 7] | growth inhibition [6, 8] | growth inhibition ([6]; at 50.0 µM)
1 | CC(=O)NC1=C(Oc2ccccc2)C(=O)c2ccccc2C1=O | 94% (active) | 99% (active) | 99.2% (active) | 98% (active) | 100% (active) | 97.8% (active) | 88% (active) | 100% (active) | 99.1% (active) | 89% (active) | 100% (active) | 70% (active) | 98% (active) | 100% (active) | 94.5% (active) | 96% (active) | 99% (active) | 99.1% (active)
2 | CCOC(=O)CCC(NC(=O)c1ccc(NC(OC)c2nc3cc(C(F)(F)F)ccc3nc2-c2ccccc2)cc1)C(=O)OCC (configuration not stated) | 88% (active) | 88% (active) | 92.8% (active) | 78% (active) | 78% (active) | 93.2% (active) | 90% (active) | 90% (active) | 93.8% (active) | 80% (active) | 80% (active) | 92.7% (active) | 84% (active) | 84% (active) | 91.8% (active) | 92% (active) | 92% (active) | 91.9% (active)
3 | CC(C)CC(NC(=O)COc1c(Cl)cc(Cl)c(Cl)c1Cl)C(=O)O (configuration not stated) | 0% | 8% | 13% | -1% | 39% | -8.6% | -1% | 12% | -32.6% | 4% | 19% | 3.35% | 5% | 10% | 1% | -2% | 12% | 25.9%
4 | O=C(CC1(O)C(=O)Nc2c(Cl)cc(Cl)cc21)c1ccc(Cl)cc1 (configuration not stated) | 0% | 87% (active) | 85% (active) | -1% | 91% (active) | 70.3% (active) | 3% | 98% (active) | 81% (active) | -3% | 96% (active) | 82.5% (active) | -3% | 93% (active) | 71.5% (active) | -1% | 97% (active) | 93.8% (active)
5 | COc1cc(C2SC(N)=Nc3c2c(C)nn3C(=O)c2ccccc2O)cc(OC)c1OC (configuration not stated) | -1% | 80% (active) | 52.5% | -10% | 71% (active) | 39.9% | -5% | 75% (active) | 79.8% (active) | 3% | 25% | 56.4% | -1% | 70% (active) | 79.1% (active) | 6% | 86% (active) | 50.2%
6 | Oc1ccc(/C=N/NC(=S)Nc2ccccc2)nc1 | 1% | 53% | 82.8% (active) | 4% | 60% | 86.8% (active) | 6% | 69% | 82.8% (active) | -9% | 42% | 68.7% | 11% | 72% (active) | 84.3% (active) | 0% | 78% (active) | 84.2% (active)
7 | N#CC(C#N)=C(c1ccccc1)c1ccccc1 | -8% | 99% (active) | 97.4% (active) | 13% | 100% (active) | 99.5% (active) | 18% | 99% (active) | 99.4% (active) | -33% | 99% (active) | 99.5% (active) | -6% | 100% (active) | 99.3% (active) | -4% | 100% (active) | 99.4% (active)
8 | C[C@]12CCC3[C@@H](CC[C@@H]4c5nonc5CC[C@]34C)C1CCC(=O)N2 (some centres not stated) | 10% | 24% | 50.1% | 5% | 17% | -4.95% | 11% | 27% | 51.5% | 7% | 13% | -3.6% | 6% | 48% | 31.9% | 16% | 21% | 25.4%
9 | CCC/C(=N\NC(=S)N1CCCCCC1)c1ccccn1 | 69% | 97% (active) | 90.3% (active) | 77% (active) | 97% (active) | 93.5% (active) | 72% (active) | 97% (active) | 90.9% (active) | 66% | 97% (active) | 91.7% (active) | 90% (active) | 96% (active) | 90.7% (active) | 82% (active) | 96% (active) | 90.2% (active)
10 | Nc1c(F)cccc1F | -2% | 8% | -16.3% | 2% | 0% | 11.6% | -3% | 1% | -5.95% | 2% | -6% | 20.4% | 2% | 7% | -1.15% | 0% | 3% | -8.3%
11 | CCC[CH2][Sn]([CH2]CCC)([S]/C(C#N)=N/N=C/c1ccc(N(C)C)cc1)[S]/C(C#N)=N/N=C/c1ccc(N(C)C)cc1 | 57% | 98% (active) | 97% (active) | 66% | 98% (active) | 92.5% (active) | 52% | 98% (active) | 95.8% (active) | 40% | 94% (active) | 95% (active) | 64% | 99% (active) | 95.8% (active) | 72% (active) | 98% (active) | 95.9% (active)
12 | O=C(CC1(O)C(=O)Nc2c(Cl)ccc(Cl)c21)c1ccc(Cl)cc1Cl (configuration not stated) | 25% | 25% | 91.6% (active) | 13% | 13% | 90.7% (active) | 18% | 18% | 90.8% (active) | -6% | -6% | 91.3% (active) | -2% | -2% | 93.7% (active) | 19% | 19% | 92.2% (active)
13 | CN(C)c1nc(=NCc2ccccc2)ss1 | -7% | 46% | 66.9% | -5% | 38% | 54.7% | 19% | 77% (active) | 72.5% (active) | 8% | 48% | 36.6% | 0% | 76% (active) | 59% | 5% | 82% (active) | 50.1%
14 | CS(=O)(=O)OCCCN(CCCOS(C)(=O)=O)c1ccc(C=Nc2ccc(-c3csc(COc4ccc(Br)cc4Br)n3)cc2)cc1 | 18% | 83% (active) | 86.3% (active) | 6% | 83% (active) | 92.8% (active) | 13% | 82% (active) | 90% (active) | 0% | 83% (active) | 85.8% (active) | 5% | 90% (active) | 89.2% (active) | 17% | 85% (active) | 90.7% (active)
15 | CCc1nc(N)nc(N)c1-c1ccc(NCCN)c([N+](=O)[O-])c1 | -20% | -26% | 98.7% (active) | -3% | 5% | 98.7% (active) | -28% | -22% | 98.8% (active) | -7% | -34% | 98.5% (active) | 2% | -28% | 98% (active) | -31% | -40% | 98.9% (active)
16 | CCN1/C(=C\c2cc[n+](CC)c3ccccc23)C=Cc2ccccc21 | -3% | 96% (active) | 42.4% | 2% | 96% (active) | 51.5% | -1% | 86% (active) | 32.4% | -8% | 96% (active) | -31.4% | 6% | 97% (active) | 68.8% | 1% | 97% (active) | 53.4%
17 | COc1ccc(C2SCC(=O)N2c2nncs2)cc1 (configuration not stated) | -1% | 5% | 50.1% | -3% | 1% | 3.55% | -1% | 3% | 9.5% | 2% | 7% | -8.95% | 4% | 12% | 21.7% | 2% | 5% | 13.8%
18 | Cc1ccc(-c2c3c(cc4cc(C)ccc24)C(=O)OC3=O)cc1 | 12% | 26% | 14.8% | -2% | 12% | 6.85% | -1% | 27% | 17.9% | 4% | 6% | 15.2% | 1% | 4% | 15.8% | -2% | 25% | 32.9%
19 | COC(=O)c1ccc(OC)cc1 | 2% | -1% | 49.9% | 3% | -3% | 3.4% | -1% | -4% | 49.8% | -1% | -7% | 20.7% | 3% | 2% | 69.1% | 3% | -3% | 16.2%
